# Laboratory results from the supplement of paper PMC4894684.
# Counter-ions that a name gives are not always drawn. ± gives the standard deviation of the averaged measurements.
# Tested on: Toxoplasma gondii RH (in HFF)
# Experiment: parasite growth relative to the screen mean (all compounds = 100%); higher = less inhibition of parasite growth
# Conditions: 5 µM; 72 h; oxygen 21 %
# Method in brief: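 Library compounds (10 mM DMSO stocks) were pin-transferred to 5 µM final onto confluent human foreskin fibroblasts in 96-well plates, then infected within 2 h with RH β-Gal–GFP Toxoplasma (MOI 1:5) and grown 72 h at 21% O2. Parasite number came from a CPRG β-Gal assay against in-plate standard curves. Growth is expressed relative to the screen mean (all compounds = 100%), averaged over two screens. Uninfected host-cell viability was checked by CellTiter-Blue.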
row,SMILES,parasite growth [%]
1,O=[N+]([O-])c1cc(Cl)ccc1S(=O)(=O)N1CCN(Cc2ccccc2)CC1,130 ± 24
2,COc1cc2nc(N3CCN(C(=O)C4CCCO4)CC3)nc(N)c2cc1OC (stereo not drawn) [Terazosin hydrochloride],122 ± 12
3,CSc1nc(NC2CCCC2)c([N+](=O)[O-])c(NC2CCCC2)n1,35.6 ± 32
4,O=C(NCC1CCCCN1)c1cc(OCC(F)(F)F)ccc1OCC(F)(F)F (stereo not drawn) [Flecainide acetate],130 ± 7.9
5,N#C/C(=C(/N)Sc1ccc(N)cc1)c1ccccc1C(F)(F)F,113 ± 29
6,Nc1nc2c(cnn2CCc2ccccc2)c2nc(-c3ccco3)nn12,100 ± 39
7,O=C(O)C1=CCCN(CCON=C(c2ccccc2)c2ccccc2)C1,159 ± 9.8
8,COc1cc(OC)c(NC(=O)Nc2cc(C)on2)cc1Cl,135 ± 17
9,CCCOc1ccccc1-c1nc2[nH]nnc2c(=O)[nH]1 [Zaprinast],98.3 ± 14
10,CNC(=C[N+](=O)[O-])NCCSCc1ccc(CN(C)C)o1 [Ranitidine hydrochloride],94.7 ± 18
11,CCS(=O)(=O)N1CCC[C@@H]2CN3CCc4cc(OC)ccc4[C@@H]3C[C@@H]21,125 ± 31
12,O=C1CC2(CCCC2)CC(=O)N1CCCCN1CCN(c2ncccn2)CC1 [Buspirone hydrochloride],171 ± 21
13,Nc1c2c(nc3ccccc13)CCCC2 [Tacrine hydrochloride],130 ± 27
14,CC(C)(C)c1ccc(S(=O)(=O)/C=C/C#N)cc1,127 ± 30
15,COc1ccc(-c2oc3cc(OC)ccc3c2C(=O)c2ccc(C#N)cc2)cc1,81.1 ± 22
16,CC(C)c1onc(-c2c(Cl)cccc2Cl)c1COc1ccc(/C=C/c2cccc(C(=O)O)c2)c(Cl)c1,95.6 ± 18
17,OC(CN1CCC(Cc2ccc(F)cc2)CC1)c1ccc(Cl)cc1 (stereo not drawn) [Eliprodil],93.6 ± 21
18,O=C(O)c1c(Sc2ccccc2)c2cc(Cl)ccc2n1Cc1ccc(Cl)cc1,88.5 ± 6.7
19,COC(=O)Nc1ccc2[nH]cc(CCNC(C)=O)c2c1,81 ± 2.9
20,O=C(O)CCc1ccc(NCc2cccc(Oc3ccccc3)c2)cc1,198 ± 12
21,CN(C)C/C=C(/c1ccc(Br)cc1)c1cccnc1 [Zimelidine dihydrochloride],126 ± 4.6
22,CCOC(=O)N1CCC(=C2c3ccc(Cl)cc3CCc3cccnc32)CC1 [Loratidine],112 ± 4.8
23,FC(F)(F)c1ccc(/C=C/c2nc(COc3ccc(CCCCn4ccnn4)cc3)co2)cc1,36 ± 14
